Values joined by “and” are separate entries in the source; they are usually repeats but may differ in a detail not shown here. Equal entries are not always repeated. Compounds without any hit were thinned out: in the full panel of roughly 83,000, 20% have a hit.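 Step 1: grow cells in 96-well plates. Step 2: add test compound at a single concentration. Step 3: incubate 48 h. Step 4: record percent growth.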 Active and inactive are the calls of the source.
Each molecule was assayed on EKVX NSCLC (assay: NCI-60 one-dose screen, 48 h (100 = growth as untreated, 0 = no growth, -100 = all killed)). Conditions: 10 µM unless noted.
Procedure: Growth inhibition of the EKVX human Non-Small Cell Lung tumor cell line is measured as a screen for anti-cancer activity. Cells are grown in 96 well plates and exposed to the test compound for 48 hours. Compounds are tested at a single concentration, which is 10^-5 M for most compounds. The reported endpoint is percent growth (GI% or GIPRCNT), where numbers from 0 - 100% represent growth inhibition, and numbers from -100% - 0 represent cell death. For example, a value of 40 represents 60% growth inhibition. A value of 0 means no net growth occurred over the course of the experiment. A value of -40 indicates 40% of cells at the beginning of the experiment died by the end of the experiment. A value of -100 means all cells are dead at the end of the experiment.
NCI-60 Human Tumor Cell Lines Screen was performed using the standard one-dose NCI protocol, which is described in more detail at https://dtp.cancer.gov/discovery_development/nci-60/default.htm.
Compounds with GIPRCNT values below 10 were considered active. Activity score was based on GIPRCNT using the following formula: […]
Score is 0 for GIPRCNT values of 100 or above, 50 for GIPRCNT values of 0, and 100 for GIPRCNT values of -100.

Q: How did the growth turn out when `COc1ccc2c(c1)c(CC(=O)O)c(C)n2C(=O)c1ccc(Cl)cc1` was run?
A: 95.9% (inactive)

Q: With `CC1(C)N=c2cc3c(cc2N1c1ccc(Cl)cc1)=Nc1ccccc1N3c1ccc(Cl)cc1` as the molecule, how does the growth read?
A: 52.9% (inactive)

Q: For `CCOc1ccc(C(C[N+](=O)[O-])Sc2ccccc2N)cc1` (stereo not given), which growth is on record?
A: 66.9% (inactive)

Q: `CC1C(c2ccccc2)OCCN1C(=S)Nc1ccc(S(=O)(=O)N2CCCCC2)cc1` (stereo not given) was tested. Which growth did it give?
A: 92.1% (inactive)

Q: `Cc1nnc(N/N=C/c2ccc([N+](=O)[O-])o2)[nH]c1=O` was tested. Which growth did it give?
A: -17.2% (active)

Q: How did the growth turn out when `O/N=C1\c2ccccc2-c2ccc(F)cc21` was run?
A: 90.4% (inactive)

Q: For `CCNc1nnnn1CC`, which growth is on record?
A: 94.5% (inactive)

Q: Which growth does the source give for `O=C(CBr)c1ccc(OC(=O)c2ccccc2)cc1` here?
A: 118% (inactive)

Q: `COC(=O)C(=[N+]=[N-])C(=O)c1ccc([N+](=O)[O-])o1` was tested. Which growth did it give?
A: 111% (inactive)

Q: How did the growth turn out when `COc1cc(NCc2ccc3nc(N)nc(N)c3c2C)cc(OC)c1OC` (tested in a mixture with another compound) was run?
A: 55.8% (inactive)

Q: How did the growth turn out when `O=C(CCl)N(c1ccccc1)c1ccccc1` was run?
A: 111% (inactive)

Q: How did the growth turn out when `S=C(SSC(=S)N1CCOCC1)N1CCOCC1` was run?
A: 95.3% (inactive)

Q: With `CCOC(=O)c1c(C)[nH]c2ccc(O)cc12` as the molecule, how does the growth read?
A: 98.3% (inactive)

Q: `COc1c(C)c2c(c(O)c1C/C=C(\C)CCC(=O)O)C(=O)OC2` was tested. Which growth did it give?
A: 48.2% (inactive)

Q: How did the growth turn out when `CCCCCC/C=C1\CCC(CN2CCCC2)C1=O` (stereo not given) was run?
A: 113% (inactive)

Q: For `COC(=O)c1nc(=S)[nH]c(C(=O)OC)c1C(=O)c1ccc(Cl)c(Cl)c1`, which growth is on record?
A: 100% (inactive)

Q: For `O=C1C=CC(O)=CC1=P(c1ccccc1)(c1ccccc1)c1ccccc1`, which growth is on record?
A: 93.8% (inactive)

Q: With `CCC(=O)c1cc([N+](=O)[O-])c(Br)s1` as the molecule, how does the growth read?
A: 104% (inactive)

Q: `Cc1ccc2c(c1)sc(-c1ccc(N(C)C)cc1)[n+]2C` was tested. Which growth did it give?
A: 6.29% (active)

Q: With `CCN(CC)CC(O)CNc1ccc(NCC2CO2)c2c1C(=O)c1ccccc1C2=O` (stereo not given) as the molecule, how does the growth read?
A: 23.5% (inactive)

Q: With `COc1cc(/C=C/C(=O)CC(=O)/C=C/c2ccc(O)c(OC)c2)ccc1O` as the molecule, how does the growth read?
A: 67.6% (inactive)

Q: For `Cc1nn(CCO)c(C)c1N=[N+]([O-])c1c(C)nn(CCO)c1C`, which growth is on record?
A: 23.4% (inactive)

Q: With `CCN(CC)CC(O)c1cc(-c2ccc(Cl)cc2)nc2cc(Cl)ccc12` (stereo not given) as the molecule, how does the growth read?
A: 60.5% (inactive)

Q: For `N#CCc1cccc2ccccc12`, which growth is on record?
A: 101% (inactive)

Q: With `N#C/C(=N\Nc1ccc(Cl)cc1)C(=O)C1CC1` as the molecule, how does the growth read?
A: 32.2% (inactive)

Q: How did the growth turn out when `Cc1nc(Sc2nc3ccc([N+](=O)[O-])cc3s2)sc1C` was run?
A: 88.5% (inactive)

Q: How did the growth turn out when `CCOC(=O)/C(=C\c1ccc2ccccc2c1)P(=O)(OCC)OCC` was run?
A: 71% (inactive)

Q: Which growth does the source give for `CCOC(=O)c1[nH]c(C#N)c(C(=O)OCC)c1C` here?
A: 93.3% (inactive)

Q: `O=[N+]([O-])CC(O)c1ccccc1` (stereo not given) was tested. Which growth did it give?
A: 113% (inactive)

Q: Which growth does the source give for `O=C(O)c1cccc2cccc(-c3c4ccc(=O)c(O)c-4oc4c(O)c(O)ccc34)c12` here?
A: 83.7% (inactive)

Q: For `CCOC(=O)C1=NN(c2ccccc2)C(=O)/C1=C\N1C(=O)/C(=C/c2cccc(O)c2)SC1=S`, which growth is on record?
A: 107% (inactive)

Q: How did the growth turn out when `CC(=O)N1CC(=O)NC1=S` was run?
A: 94% (inactive)

Q: Which growth does the source give for `CCCCCC[C@@H](O)C/C=C\CCCCCCCC(=O)OCCOC` here?
A: 79.1% (inactive)

Q: `Cc1ccc(NC2=CC(=O)C(=O)c3ccccc32)cc1` was tested. Which growth did it give?
A: 73% (inactive)

Q: How did the growth turn out when `OC(c1cc(-c2ccc(C(F)(F)F)cc2)nc(C(F)(F)F)c1)C1CCCCN1` (stereo not given) was run?
A: 27.2% (inactive) and 3.74% (active) and 67.6% (inactive)

Q: Which growth does the source give for `S=c1[nH]c2cc(Cl)ccc2s1` here?
A: 102% (inactive)

Q: Which growth does the source give for `CCCCCCCCCCCC[n+]1ccc2ccccc2c1` here?
A: -4.82% (active)

Q: With `CCCCCCC1N=C(N)N=C(N)N1c1cccc(Cl)c1` (stereo not given) as the molecule, how does the growth read?
A: 76.8% (inactive)

Q: Which growth does the source give for `c1ccc(-c2cccc(-c3ccccn3)n2)nc1` here?
A: 15.8% (inactive)

Q: With `COc1ccc(/C=C2/C(=O)ON=C2C)cc1` as the molecule, how does the growth read?
A: 109% (inactive)

— PubChem BioAssay (NCI)
